Assay outcomes deposited in PubChem BioAssay by National Center for Advancing Translational Sciences (NCATS).
Pf Dd2 growth: qHTS Primary assay for Inhibitors of Plasmodium falciparum Dd2 growth in vitro; P. falciparum Dd2 growth, SYBR Green, 72 h; Potency, µM (doses to about 28.9 µM), for the others: top-dose activity, negative = inhibition, actives largely listed as inhibitors; hit rate 4.3% among 120,000; AID 1347417, 2020; active means well fitted inhibition curve with a large enough effect;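 further: plate controls were DMSO vehicle for no effect and reference drug for full effect; nearly all actives have a fitted effect of over 65% in size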
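Infected erythrocytes (Dd2, 0.3% parasitemia, 2.5% hematocrit final) are added to compound in RPMI-1640/Albumax II medium, grown 72 h at 37C in low oxygen, then lysed with saponin/Triton-X containing SYBR Green and read by fluorescence.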
Numbers without * were called inactive; i = inactive; [ ] = another dose, or the depositor's remark. Many of the other results were omitted from the sample, so hits are more common in it than they were. Potency means the concentration at half of the fitted maximal effect.

SMILES	Pf Dd2 growth
COc1ccc2nc3n(c2c1)[C@@H](CNCc1ccccc1)COC3	7.1µM*
COc1cccc(C(=O)N2C(C(=O)N3CCOCC3)COC23CCN(C(=O)CC(C)(C)C)CC3)c1 (stereo unspecified)	-5%
COc1ccc(-c2[nH]nc3ncc(-c4cccnc4OC)nc23)c(C)c1	-14%[44.1 µM]
O=C1CC2CCN([S+](=O)([O-])c3cc(C(F)(F)F)cc(C(F)(F)F)c3)CC2CCN1 (stereo unspecified)	13%
Cc1cnc(C(=O)N2CCCCCC2CN2CCCC2)cn1 (stereo unspecified)	-17%
NCC(=O)N1CCCC(N2CCN(c3cccc(C(F)(F)F)c3)CC2)C1 (stereo unspecified)	-18%
CN(C)CCNC(=O)C[C@@H]1CCNC[C@@H]1Cc1cc(-c2ccc(C(C)(C)C)cc2)on1	i
COc1ccc2c(CNCc3ccco3)c(C(=O)O)n(Cc3ccccc3)c2c1	-8%
Cc1ncsc1CN1CCc2nn(CC3CC3)c(=O)n2CC1	17%
COc1ccc(C(=O)N2CCN(CC3CC3)[C@@H]3CS(=O)(=O)C[C@@H]32)c(C)c1	9%
c1cc(OC2CCCCC2)ncc1-c1noc([C@@H]2CCCN2C2CCOCC2)n1	11µM*
CCn1nccc1C(=O)N1CC(c2nc(CCOCC3CC3)no2)C1	0%
COc1cccc(OCc2nc3c(n2Cc2ccccc2)C(=O)N(CC2CCOCC2)CCN3)c1	11µM*
COc1cc(NC(=O)O[C@@H]2CO[C@H]3[C@@H]2OC[C@@H]3NC(=O)c2cccs2)cc(OC)c1	i
CCc1cccc(NC(=O)N2c3ccccc3CC2c2nc(CCOC)no2)c1 (stereo unspecified)	i[5.79 µM]
Cc1cn2nc(C(=O)N3CCC(NC(=O)c4ccccc4C)CC3)cc2c(=O)[nH]1	-9%
O=C(NC1CCc2nnc(C3CC3)n2CC1)c1ccsc1 (stereo unspecified)	22%
COc1ccc(C(=O)N2Cc3ccccc3CC23CCCN(C(=O)CN)C3)cc1 (stereo unspecified)	-18%
CC(=O)N1CCCC1c1nc2ccccc2n1Cc1ccc(F)cc1 (stereo unspecified)	23%
N#Cc1ccc2nc([C@H]3CCN(Cc4ccccc4)C3)[nH]c2c1	-15%[44.1 µM]
COC(=O)c1sc(-c2ccccc2)cc1NC(=O)c1cccc(Cl)c1	451%[5.79 µM]
CCOCc1nc(C2CCCN(C(=O)c3ccc(OC)cc3)C2)no1 (stereo unspecified)	i
CC(=O)N1CCC(N[C@@H]2CO[C@H](CNS(=O)(=O)c3ccccc3)[C@H]2O)CC1	-14%[44.1 µM]
N#Cc1cccc(C(=O)NCC(=O)N2CCCCCCNC(=O)CC2c2ccccc2)c1 (stereo unspecified)	-23%
CCC(C)Oc1ccc(CNC(=O)c2cn(CCN)nn2)cc1 (stereo unspecified)	-19%
SMILES	Pf Dd2 growth
Cc1ccc(N2C(=O)CSC23C(=O)N(CC(=O)NCCc2ccccc2)c2ccccc23)cc1 (stereo unspecified)	-15%
CC(=O)N1CCC(C(=O)N[C@H]2CCN3C(=O)N(c4ccc(Cl)cc4)C(=O)[C@@H]3C2)CC1	-8%[44.1 µM]
CN[C@H](C(=O)N[C@@H]1C=C(C(=O)N[C@H]2CCCNC2=O)C[C@@H](O)[C@@H]1O)C(C)C	17%[44.1 µM]
O=C(Cn1cccc1-c1nc(-c2ccc3c(c2)OCO3)no1)Nc1ccc(Cl)cc1	2µM*
CC1CCN(C(=O)c2ccc(CN3C(=O)NC4(CCS(=O)(=O)CC4)C3=O)cc2)CC1	-22%
O=C1CC(c2ccccc2)N(Cc2cn[nH]c2-c2cccs2)CCCCCN1 (stereo unspecified)	-9%
Cn1cc(CN2Cc3ccc(C(=O)Nc4nccs4)cc3OCC2=O)cn1	i
COc1cccc(-c2cc(C3CCN(C(=O)Nc4ccccc4OC)CC3)[nH]n2)c1	-19%
COc1ccc(C(=O)N2CCC[C@H](n3c(=O)n(CC4CC4)c4cccnc43)C2)cc1F	13µM*
COc1ccc(N2CC(C(=O)NCc3ccc(C(F)(F)F)cc3)NC2=O)cc1 (stereo unspecified)	-7%
CCN(Cc1cccc(OCCO)c1)CC1CCCN(CCc2cccc(OC)c2)C1 (stereo unspecified)	10µM*
O=C(NCCc1ccc(Cl)cc1)c1ccc2c(c1)N(Cc1c(F)cccc1Cl)C(=O)CS2	i
CC(=O)N1CCc2c(sc3c2c(=O)n(Cc2ccccc2)c(=O)n3Cc2cc(C)ccc2C)C1	-16%
C#CCNC(=O)c1nc(-c2ccc(Cl)nc2)c2ccccn12	-26%
Cc1ccccc1S(=O)(=O)NCCc1noc(-c2cccnc2)n1	-1%
CC(C)CCN1CCCC2(CC(Cc3ccccc3)=NO2)C1 (stereo unspecified)	-18%[44.1 µM]
O=C(C1CCN(S(=O)(=O)N2CCOCC2)CC1)N1CCCC(c2nc(C3CCOCC3)no2)C1 (stereo unspecified)	i
COc1ccc(NC(=O)c2nnn3cc(C)[nH]c(=O)c23)cc1OC	-16%
CCN(Cc1cc(C)[nH]n1)CC1CCCN(CCc2cccc(OC)c2)C1 (stereo unspecified)	-17%
CCc1nnc([C@@H]2CC(F)(F)CN2C(=O)COc2ccccc2)o1	21%
O=C(NCC1CCN(Cc2cccc(F)c2)CC1)c1cc2ccc3cccnc3c2[nH]1	7.1µM*
Cc1cccc(-n2ncc(C(=O)N3CCN(C(=O)c4ccco4)CC3)c2C2CCN(C(=O)OC(C)(C)C)CC2)c1	i
Cc1ccc(-c2cccc(CN3CCN(c4ccc(Cl)nn4)C(=O)C3)c2)c(C)c1	-21%
O=C(C1CCCCC1)N1CC[C@H](c2nc3ccc(C(F)(F)F)cc3[nH]2)C1	i
COc1ccc(CCN(C)C(=O)CC(c2cccc(F)c2)c2cn(C)c3ccccc23)cc1OC (stereo unspecified)	2µM*
SMILES	Pf Dd2 growth
O=C(C1CC(=O)N(c2n[nH]c3cc(Br)ccc23)C1)N1CCCC1 (stereo unspecified)	-3%
COCCCNc1ncnc2sc3c(c12)CCN(Cc1cccnc1)C3	5µM*
Cc1nn2c(c1-c1ccccc1-c1ccccc1)N(Cc1cccc(O)c1)CCC2	0.79µM*
CCO[C@H]1C[C@@H](O)C12CCN(C(=O)c1cc(C(F)(F)F)[nH]n1)CC2	4%
COC[C@@H]1CN(C(=O)CN2CCCC2=O)C[C@H]1c1ccncc1	-18%
Cc1nc(NC(=O)Cn2nc3c(cc2=O)CCCC3)sc1C	-12%
CN(CC1CCOCC1)C(=O)c1cccc(Br)c1	-16%
Cc1noc([C@@H]2CN(Cc3ccco3)C[C@H]2CO)n1	8%
O=C(NCCc1cccnc1)c1ccc(-c2nnc3ccc(NC(=O)C4CCC4)cn23)cc1	0.4µM*
COC[C@@H]1CN(S(=O)(=O)c2cccc(OC)c2)C[C@H]1C(N)=O	4%
CS(=O)(=O)N1CCC2(CC1)CN(Cc1ccncc1)Cc1ccccc1O2	14%
CCN(C(=O)CSc1nc2ccccc2nc1Cc1ccccc1OC)c1ccccc1	-11%
O=C(O)C[C@@H]1CCN(C(=O)C2CCC2)C[C@@H]1CCN1CCN(c2ccccn2)CC1	-19%[44.1 µM]
Cc1c(C(=O)N2CC[C@](C)(O)[C@@H](O)C2)[nH]c2c(F)cccc12	-12%
O=C(c1ccccc1F)N1CCC2(CC1)COc1ccccc1NC2=O	5%
OCCNc1ncnc2ccc(-c3cccc(O)c3)cc12	8.9µM*
Cc1noc(-c2cccn3c(CNC(=O)c4cccc(N(C)C)c4)nnc23)n1	0.56µM*
